mHTT-CaM PPI inh: mHTT-calmodulin interaction abrogation | P42858 | AlphaScreen His-mHTT/GST-CaM binding, luminescence | inhibition, % at 15 µM | 190,000 tested, 3.6% active | AID 1671202;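 further: 0% = both proteins with DMSO and 100% = one protein alone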
Pf apPOL block: Pf-apPOL DNA polymerase inhibition; AID 1794808; 210,000 tested, 0.25% active; inhibition, % at 10 µM; Recombinant Pf-apPOL, molecular beacon fluorescence, 1.5 h
* hit, by the source's call; · = no result given. Only some compounds are listed: those with a hit (about 3.6% of all), similar ones and a draw of the others. No stated cut-off is given here; in the data, active means inhibition above about 50%; inactive means the rest.

SMILES	mHTT-CaM PPI inh	Pf apPOL block
Cc1cc(C)c2nc(C)cc(Nc3ccc(N4CCOCC4)cc3)c2c1	14.1	-15.3
COc1cc(/C=C(\C#N)c2nc3ccc(C)cc3[nH]2)ccc1OCC(=O)O	11.2	-1.7
COc1cc(OC)c(OC)cc1CNc1sc2c(c1C(=O)Nc1ccccc1OC)CCC2	53.0*	-15.4
CCOc1cc(/C=C2\SC(=N)N(c3nccs3)C2=O)ccc1OCCN1CCOCC1	51.0*	-3.2
COc1ccccc1/C=C1\C(=O)NN(c2ccccc2)C1=O	-1.0	-4.3
CCCCN(C)C(=O)c1ccn2c(-c3ccc(F)cc3)nnc2c1	3.9	-2.0
COc1ccc(N2CCN(C(=O)c3cc4c(s3)CCN(C(C)=O)C4)CC2)cc1	11.9	6.3
COc1cc(C(=O)N2CCC(CC(=O)NCCc3ccccc3)CC2)cc(OC)c1OC	-3.0	-5.4
C#CCCNC(=O)C(C)(C)C	-7.5	-6.3
COc1cccc(CNC(=O)c2cc(-c3cccnc3)nc3ccccc23)c1	39.0	-20.8
COc1cc(C(CCN2CCCCC2)c2c(OC)cc(OC)c3c(-c4ccccc4)cc(=O)oc23)cc(OC)c1OC (configuration not stated)	66.8*	-15.7
O=C1CC(c2ccccc2)CC2=C1C(c1ccc(Cl)c([N+](=O)[O-])c1)Nc1ccccc1N2 (configuration not stated)	84.0*	1.6
COc1ccc(CCNC(=O)CCC(=O)N2CC3CCCN3c3ccccc32)cc1OC (configuration not stated)	26.3	-4.9
CCOc1ccc(-c2noc(-c3ncn4c3COC(c3ccc(F)cc3)C4)n2)cc1 (configuration not stated)	-0.2	-2.3
Oc1ccccc1C=NNc1nc2c(Cl)cc(Cl)cc2s1	·	0.5
Cn1c2ccc([N+](=O)[O-])cc2c2nc3ccccc3nc21	6.3	-4.2
FC(F)(F)c1cccc(-c2nnc(-c3ccc(Oc4cc(Cl)cc(Cl)c4)o3)o2)c1	·	0.2
Cc1c(C(=O)NCc2ccc(F)cc2)oc2ccc(S(=O)(=O)N3CCCCCC3)cc12	-2.0	51.6*
O=C1C(=Cc2ccco2)Oc2c1ccc1c2CN(Cc2ccc3c(c2)OCO3)CO1	47.6	-7.2
COc1ccc(CN2CCc3nc(Nc4ccccc4OC)ncc3C2)c(OC)c1	44.3	-0.6
Cc1ccc([C@H]2C[C@H](O)[C@@H](n3cc(-c4ccc(F)cc4)nn3)CN2Cc2cccs2)cc1	8.4	-3.2
O=C1OC(c2ccc(Br)cc2)=N/C1=C\c1ccc(Cl)cc1	-5.0	-6.9
COc1cc(/C=C2\C(=O)ON=C2C)cc(Br)c1OCc1cccc(F)c1	51.0*	-2.7
CC(C)CN1CCn2cc(C(=O)N3CCN(c4cccc(Cl)c4)CC3)nc2C1	85.8*	-1.4
CCn1c(C2CCN(Cc3ccccn3)C2)nc2cccnc21 (configuration not stated)	99.7*	-43.6
SMILES	mHTT-CaM PPI inh	Pf apPOL block
CCc1cc2c(C)cc(=O)oc2cc1OCc1ccccc1	-5.0	27.1
O=C1NC(=O)N(Cc2ccc(F)cc2)C(=O)/C1=C\c1cc2c(cc1[N+](=O)[O-])OCO2	67.0*	2.8
Cc1ccc(NC(=O)CN(c2cc(C(F)(F)F)ccc2Cl)S(C)(=O)=O)cc1	2.0	-0.3
CCN(CC)C(=O)CSc1nc(O)cc(=O)n1-c1ccccc1C	-4.1	-0.8
O=C(C1CCN(CCCc2ccccc2)CC1)N1CCN(c2ccccc2F)CC1	16.7	-2.4
COc1ccccc1C(NC(=O)C1CCCCC1)c1ccc2cccnc2c1O (configuration not stated)	100.0*	0.4
CCCC(=O)NC(c1cccc([N+](=O)[O-])c1)c1ccc2cccnc2c1O (configuration not stated)	99.0*	-4.1
O=C(Cc1cccc(F)c1)N1CCCC(COc2cccc(C(=O)N3CCCCC3)c2)C1 (configuration not stated)	15.0	-3.3
CC(C)C1C(=O)N(Cc2cn(CCC3OCCCO3)nn2)CCS(=O)(=O)N1Cc1ccc(-c2ccc(F)nc2)cc1 (configuration not stated)	41.8	-1.4
COc1cccc(CN2CCc3c(cc(C(=O)Nc4cc(C)ccc4OC)n3C)C2)c1	85.8*	-5.4
O=c1oc2c(Cl)cc(Cl)cc2cc1C1=NS(=O)(=O)c2ccccc2N1	7.0	-4.8
CCCCNC(=O)CC1N=C2c3ccccc3N=C(SCc3ccc([N+](=O)[O-])cc3)N2C1=O (configuration not stated)	53.0*	-2.2
COc1ccc(-c2nc3n(n2)C(c2ccc(Cl)cc2)C2=C(CCCC2=O)N3)cc1OC (configuration not stated)	8.7	-0.2
O=C1NN(c2ccccc2)C(=O)/C1=C/c1ccc(-c2ccccc2F)o1	10.0	-7.8
CC(=O)N(C)c1ccc(N=Cc2cc3c(cc2[N+](=O)[O-])OCO3)cc1	31.0	12.9
COc1ccc(C2CC(c3ccc(F)cc3)=NN2C(=O)CN2CCOCC2)cc1 (configuration not stated)	64.4*	-4.4
O=S(=O)(c1ccccc1)c1nc(Cc2ccccc2)oc1N1CCCCCC1	23.0	68.0*
O=C(NC(Nc1ccc([N+](=O)[O-])cc1)C(Cl)(Cl)Cl)c1cccc(Cl)c1 (configuration not stated)	100.0*	-0.5
Cc1cccc(NC(=O)COc2ccc(Br)cc2)n1	-19.8	-1.1
O=S(=O)(C1CC1)N1CCC(OCc2nc(C3CC3)no2)CC1	-3.5	-4.4
O=C(NCc1ccc2c(c1)OCO2)C(=O)Nc1ccc(Cl)cn1	-0.6	-4.7
COc1ccccc1CN1CC(C(=O)O)CC1=O (configuration not stated)	-8.4	1.2
CCCSc1nnc2c(n1)OC(c1cc(OC)c(O)c(OC)c1)Nc1ccccc1-2 (configuration not stated)	-7.0	-0.2
Cc1ccc(C2=NN(C(=O)CN(C)C(=O)NC(C)C)C(c3ccccc3)C2)cc1C (configuration not stated)	51.5*	-0.2
CCN(CC)CCCC(C)Nc1c2ccc(Cl)cc2nc2ccc(OC)cc12 (configuration not stated)	·	61.7*
SMILES	mHTT-CaM PPI inh	Pf apPOL block
C[C@@H]1CCC(=O)N(CC[C@H](Sc2ccccc2)c2ccccc2)CC1	46.3	-3.4
O=[N+]([O-])c1ccccc1S(=O)(=O)Nc1ccc(F)cc1	-6.6	-8.7
C=CCOc1c(Cl)cc(/C=C2\C(=O)ON=C2C)cc1OC	35.0	-1.1
O=C(CCSc1ccccc1)N1CC(c2nc(-c3cccc(Cl)c3)no2)C1	66.8*	-19.4
Cc1noc(C)c1C(=O)N1CCSCC1	·	-9.8
COc1cc(/C=C2\C(=O)NN(c3ccccc3)C2=O)cc(Cl)c1OC	28.0	-0.6
COc1ccc(NC(=O)Nc2ccc(Nc3ccc(C)nn3)cc2)c(OC)c1	13.1	-12.1
O=C(NCCc1ccccc1)N1CCC2(CC1)Nc1cc(F)ccc1-n1cccc12	56.3*	-3.5
COc1ccc(C2CC(=O)c3c(O)cc(O)cc3O2)cc1O (configuration not stated)	·	-0.2
CSc1ccccc1N1C(=O)C2CC(C)=C(C)CC2C1=O (configuration not stated)	-7.0	-1.2
O=C(Nc1ccc(F)cc1)C1COc2ccccc2O1 (configuration not stated)	-9.8	1.9
O=C(Cn1nc2c(c1NC(=O)c1cnccn1)CSC2)NCc1ccco1	84.8*	-20.1
O=C(CSCc1ccccc1Cl)NC1CC1	-5.0	-49.8
O=C(CNCc1ccccc1)N1c2ccccc2Sc2ccc(Cl)cc21	97.2*	-1.3

Assay outcomes (PubChem BioAssay)
